# In PubChem BioAssay AID624071 (Southern Research Specialized Biocontainment Screening …, 2012):
# A number with no mark means an inactive call. The rule behind the calls is not given here.
# Assay: protection of cells from dengue-induced CPE – secondary screen, flavivirus guanylyltransferase probe project (AID 624071)
# Details: Dengue virus CPE inhibition assay, cell viability; series mostly up to 100 µM; CPE inhibition: at the top concentration
row,SMILES,CPE inhibition [%]
1,O=C(O)CSc1cc(NS(=O)(=O)c2cccc([N+](=O)[O-])c2)c2ccccc2c1O,0
2,O=[N+]([O-])c1cccc(S(=O)(=O)Nc2cc(SCc3ccccc3)c(O)c3ccccc23)c1,0
3,COc1ccc(OC)c(S(=O)(=O)Nc2cc(SCC(=O)O)c(O)c3ccccc23)c1,0
4,Cc1cc(C)c(S(=O)(=O)Nc2cc(SCC(=O)O)c(O)c3ccccc23)c(C)c1,0
5,O=C(O)CSc1cc(NS(=O)(=O)c2ccc(F)cc2)c2ccccc2c1O,0
6,Cn1c(=O)c2[nH]c(-c3ccc(Cl)cc3)c(O)c2n(C)c1=O,0
7,O=[N+]([O-])c1cccc(S(=O)(=O)Nc2cc(Sc3nc4ccccc4s3)c(O)c3ccccc23)c1,0
8,Cn1c(=O)c2[nH]c(-c3ccccc3)c(O)c2n(C)c1=O,0
9,O=C(O)CSc1cc(NS(=O)(=O)c2ccc(Cl)cc2)c2ccccc2c1O,0
10,Cc1ccc(S(=O)(=O)Nc2cc(SCC(=O)O)c(O)c3ccccc23)cc1,0
11,O=C(O)CSc1cc(NS(=O)(=O)c2ccc(Br)cc2)c2ccccc2c1O,0
12,O=S(=O)(Nc1cc(Sc2ccccc2)c(O)c2ccccc12)c1ccc(F)cc1,0
13,Cc1cc(F)ccc1S(=O)(=O)Nc1cc(SCC(=O)O)c(O)c2ccccc12,0
14,O=S(=O)(Nc1cc(Cl)c(O)c2ccccc12)c1ccc(F)cc1,0
15,O=S(=O)(Nc1cc(Sc2ncn[nH]2)c(O)c2ccccc12)c1ccc(F)cc1,0
16,O=C(O)CSc1cc(NS(=O)(=O)c2cccc3cccnc23)c2ccccc2c1O,0
17,Cc1ccc(S(=O)(=O)Nc2cc(Sc3nc(C)cc(C)n3)c(O)c3ccccc23)cc1,0
18,O=S(=O)(Nc1cc(SCc2ccccc2)c(O)c2ccccc12)c1ccc(Cl)cc1,0
